Measured values taken from PubChem BioAssay AID1159580 (chemical genetic matrix, 2015).
Among all 5,500 compounds or so, about 2,000 (36%) were called active. About 18% were inconclusive and are not listed. No stated cut-off is given here; in the data, active means normalized growth mostly below about 0.91 (no sharp cut-off); inconclusive means no clear call, values can overlap the other calls; inactive means mostly above about 0.92. Some of the results follow.

Test: chemical genetic growth profiling, strain panel (AID 1159580);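 further: tested at 20 µM; growth read once vehicle control cultures reached saturation at 30 °C; 1 = growth at the plate median or of vehicle wells; lower values mean less growth of the strain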
Conditions: S. cerevisiae deletion strains, growth OD
[1] = locus YDL101C, strain DUN1, hits give low values
[2] = locus YHR030C, strain SLT2, hits give low values

Measured: normalized growth

Nc1ncnc(SCc2ccc(Cl)cc2)n1
inactive: locus YAL013W, strain DEP1, hits give low values 0.984 | locus YBR229C, strain ROT2, hits give low values 1.01 | locus YCL061C, strain MRC1, hits give low values 1.02 | [1] 0.988 | locus YDR150W, strain NUM1, hits give low values 1.04 | locus YEL061C, strain CIN8, hits give low values 0.968 | locus YGR078C, strain PAC10, hits give low values 1 | [2] 1.08 | locus YHR087W, strain rtc3, hits give low values 1 | locus YJR043C, strain POL32, hits give low values 0.999 | locus YJR075W, strain HOC1, hits give low values 1.01 | locus YLR039C, strain RIC1, hits give low values 0.835 | locus YLR058C, strain SHM2 (second series), hits give low values 0.999 | locus YLR085C, strain ARP6, hits give low values 0.994 | locus YLR262C, strain YPT6, hits give low values 0.988 | locus YML094W, strain GIM5, hits give low values 0.992 | locus YMR219W, strain ESC1, hits give low values 0.996 | locus YMR263W, strain SAP30, hits give low values 0.989 | locus YMR307W, strain GAS1, hits give low values 0.995 | locus YNL153C, strain GIM3, hits give low values 1.01 | locus YNL298W, strain CLA4 (second series), hits give low values 0.98 | locus YNL322C, strain KRE1, hits give low values 0.987 | locus YNR030W, strain Alg12, hits give low values 1.02 | locus YPL055C, strain LGE1, hits give low values 1.01 | locus YPL241C, strain CIN2, hits give low values 0.993 | locus YPR135W, strain CTF4, hits give low values 1.14

Clc1ccc(CSc2nccn2-c2cc(Cl)ccc2Cl)cc1
inactive: locus YAR019C, strain CDC15, hits give low values 0.969 | locus YBL105C, strain PKC1, hits give low values 0.964 | locus YBR135W, strain CKS1, hits give low values 0.96 | locus YBR136W, strain MEC1, hits give low values 0.951 | locus YBR160W, strain CDC28, hits give low values 0.963 | locus YDL017W, strain CDC7, hits give low values 0.969 | locus YDL028C, strain MPS1, hits give low values 0.949 | [1] 0.97 | locus YDL108W, strain KIN28, hits give low values 0.937 | locus YDL132W, strain cdc53, hits give low values 0.978 | locus YDL214C, strain PRR2, hits give low values 0.888 | locus YDR052C, strain DBF4, hits give low values 0.962 | locus YDR054C, strain cdc34, hits give low values 0.946 | locus YDR226W, strain ADK1, hits give low values 0.954 | locus YDR477W, strain SNF1, hits give low values 0.888 | locus YER123W, strain YCK3, hits give low values 0.784 | locus YER133W, strain GLC7, hits give low values 0.884 | locus YFL009W, strain cdc4, hits give low values 0.951 | locus YFL029C, strain CAK1, hits give low values 0.965 | locus YFR003C, strain YPI1, hits give low values 0.958 | locus YFR019W, strain FAB1, hits give low values 0.909 | locus YFR028C, strain CDC14, hits give low values 0.961 | locus YGR040W, strain KSS1, hits give low values 0.872 | locus YGR052W, strain FMP48, hits give low values 0.946 | locus YGR092W, strain DBF2, hits give low values 0.801 | locus YHR079C, strain IRE1, hits give low values 0.88 | locus YHR082C, strain KSP1, hits give low values 0.951 | locus YHR205W, strain SCH9, hits give low values 0.893 | locus YIL147C, strain SLN1, hits give low values 0.953 | locus YJL095W, strain BCK1, hits give low values 0.886 | locus YJL128C, strain PBS2, hits give low values 0.987 | locus YJL157C, strain FAR1, hits give low values 0.867 | locus YJR016C, strain ILV3, hits give low values 0.963 | locus YJR066W, strain TOR1 (second series), hits give low values 0.829 | locus YJR066W, strain TOR1, hits give low values 0.948 | locus YKL048C, strain ELM1, hits give low values 0.927 | locus YKL067W, strain YNK1, hits give low values 0.894 | locus YKL101W, strain HSL1, hits give low values 0.887 | locus YKL193C, strain SDS22, hits give low values 0.961 | locus YKL203C, strain TOR2, hits give low values 0.915 | locus YLR113W, strain HOG1, hits give low values 0.884 | locus YLR133W, strain CKI1, hits give low values 0.886 | locus YLR403W, strain SFP1, hits give low values 0.832 | locus YML070W, strain DAK1, hits give low values 0.872 | locus YMR001C, strain CDC5, hits give low values 0.964 | locus YMR205C, strain PFK2 (second series), hits give low values 0.879 | locus YMR277W, strain FCP1, hits give low values 0.958 | locus YNL006W, strain LST8, hits give low values 0.961 | locus YNL020C, strain ARK1, hits give low values 0.859 | locus YNL161W, strain CBK1, hits give low values 0.964 | locus YNL183C, strain NPR1, hits give low values 0.909 | locus YNL207W, strain RIO2, hits give low values 0.965 | locus YNL222W, strain SSU72, hits give low values 0.961 | locus YNL307C, strain MCK1 (second series), hits give low values 0.879 | locus YOL078W, strain AVO1, hits give low values 0.962 | locus YOL136C, strain PFK27, hits give low values 0.872 | locus YOR061W, strain CKA2, hits give low values 0.817 | locus YOR119C, strain RIO1, hits give low values 0.856 | locus YOR231W, strain MKK1, hits give low values 0.868 | locus YOR329C, strain SCD5, hits give low values 0.967 | locus YPL031C, strain PHO85, hits give low values 0.866 | locus YPL153C, strain RAD53, hits give low values 0.847 | locus YPL204W, strain HRR25, hits give low values 0.86 | locus YPL209C, strain IPL1, hits give low values 0.96 | locus YPL256C, strain CLN2, hits give low values 0.977 | locus YPR025C, strain CCL1, hits give low values 0.964 | locus YPR106W, strain ISR1, hits give low values 0.978 | locus YPR111W, strain DBF20, hits give low values 0.976 | strain NNK1, hits give low values 0.974 | strain TSCII, hits give low values 0.962
active: [2] 0.69
